This note sets out measurements from PubChem BioAssay (NCATS).

Results filed as inconclusive are left out. Active and inactive are the calls of the source. The call rests on the fitted dose curve; in most records, active means well fitted inhibition curve with a large enough effect; inconclusive means small, poorly fitted or top-dose-only effect; inactive means no such curve, though single readings can be large or run the other way.

The experiment deals with Retinaldehyde dehydrogenase 3 (Homo sapiens) (UniProt P47895). The experiment in a line: qHTS for Inhibitors of the Aldehyde Dehydrogenase Family (ALDH1A3) Primary screen (AID 2061315).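 Further: plate controls were DMSO vehicle for no effect and reference inhibitor for full effect.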 As to conditions: ALDH inhibition qHTS; series mostly up to 56 µM; activity change, negative = inhibition: at the top concentration.
In the case of `CC1=C(C(=O)Nc2ccccc2)C(c2ccccc2Cl)N=C(Nc2nc3ccccc3o2)N1` (stereo not given), the “activity change, negative = inhibition” value was 11% (inactive).
To `Cc1cnc(-c2ccccc2C(C)C)nc1NCc1ccc(-c2cccc(S(N)(=O)=O)c2)cc1` belongs -1.95% (inactive); to `O=C(Nc1nnc(COc2ccc(Cl)cc2)s1)c1cccs1`, 0.246% (inactive).
Turning to `CN(CCc1cccs1)c1ncnc2ccc(-c3ccc4c(c3)OCO4)cc12`, the “activity change, negative = inhibition” value was 1.93% (inactive).
To `O=C(/C=C/n1cnc(-c2cc(C(F)(F)F)cc(C(F)(F)F)c2)n1)NNc1cnccn1` belongs 32.6% (inactive); to `Cc1cc(C)n2ncc(C(=O)Nc3ccc(C(C)(C)C)cc3)c2n1`, 12.1% (inactive); to `O=S(=O)(NCC1CC1)c1ccc(Nc2nccc(N3CCCc4cc(O)ccc43)n2)cc1`, 3.61% (inactive).
Next, `CS(=O)(=O)c1ccc(C(=O)OCC(=O)N2CCOCC2)cc1[N+](=O)[O-]`: -4.45% (inactive).
To `Cc1noc(C)c1-c1ccc2ncnc(NCc3ccc(-c4ccccc4)cc3)c2c1` belongs -1.7% (inactive); to `Nc1ccc(S(=O)(=O)N2CCN(S(=O)(=O)c3ccc4c(c3)OCCO4)CC2)cc1`, 14.9% (inactive); to `Cc1ccc(NS(=O)(=O)c2ccc3ccccc3c2)cc1C`, 3.98% (inactive).
`CC(=O)Nc1sc2c(c1C(O)c1nc3ccccc3s1)CCN(C(C)C)C2` (stereo not given): the “activity change, negative = inhibition” value is 2.24% (inactive).
On to `COc1cc(-c2nc(Nc3ccc(F)c(F)c3)c3ccccc3n2)ccn1`, for which the “activity change, negative = inhibition” value is 3.48% (inactive).
Next, `C=C1C(=O)O[C@H]2/C=C(/C)[C@@H](OC(C)=O)C/C=C(\C)C[C@@H](OC(=O)/C(=C/C)COC(=O)/C(=C/C)CO)[C@@H]12`: 0.575% [at 28 µM] (inactive); `Cc1ccc(CNc2nc(-c3ccccc3C(F)(F)F)nc3ccccc23)s1`: -9.38% (inactive).
As to `CCCn1ncc(CN2CCCC(C(=O)c3cccc(OC(C)C)c3)C2)c1C` (stereo not given), the “activity change, negative = inhibition” value is 7.37% (inactive).
To `CC(Cc1cnccn1)Nc1cnc2c(O)ccc(C(=O)O)c2c1` (stereo not given) belongs -4.22% (inactive); to `CCOC(=O)c1c(-c2ccc(OC)cc2)csc1NC(=O)C1CCCO1` (stereo not given), 15.1% (inactive); to `Cc1ccnc(NC(=S)N2CC3CN(c4ncc(C(F)(F)F)cc4Cl)CC3C2)c1` (stereo not given), -13.8% (inactive).
To `O=C(Cn1nc(-c2ccc(C(F)(F)F)cc2)ccc1=O)NCCc1ccccc1` belongs -10.6% (inactive); to `O=C1CCc2cc(S(=O)(=O)Nc3cccc(-c4ccccc4)c3)ccc2N1`, 4.1% (inactive).
Consider `COc1cccc(CNc2ccc(S(=O)(=O)Nc3cccnc3)cc2)c1O`, for which the “activity change, negative = inhibition” value was -14.8% (inactive).
For `O=C1CCc2cc(S(=O)(=O)Nc3ccc(F)c(Cl)c3)ccc2N1`, the “activity change, negative = inhibition” value is -0.727% (inactive).
To `CC1(C)CC[C@]23CO[C@@]4(CCC5[C@@]6(C)CC[C@H](O[C@@H]7OC[C@H](O[C@@H]8O[C@H](CO)[C@@H](O)[C@H](O)[C@H]8O[C@@H]8OC[C@@H](O)[C@H](O)[C@H]8O)[C@H](O)[C@H]7O[C@@H]7O[C@H](CO)[C@@H](O)[C@H](O)[C@H]7O)[C@@](C)(CO)C6CC[C@@]5(C)[C@]4(C)C[C@H]2O)[C@@H]3C1` (stereo not given in full) belongs 9.39% [at 16.9 µM] (inactive); to `CCOc1ccc(CCNC(=O)C2CCCCC2)cc1OCC`, -1.76% (inactive).
